ELG1 DNA repair = ELG1-dependent DNA repair inhibition | HEK293T ELG1-luciferase reporter, luminescence, 16 h; DNA damage induced by 5-fluorouridine | Potency, µM (highest dose often 46.1 µM), inactives show at the top dose activity change, negative = inhibition, most hits filed as inhibitors | 2.3% of 330,000 active | AID 504467; note: nearly all actives have a fitted effect of over 55% in size
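Cells (2,000 per well) received 5-fluorouridine plus test compound or DMSO and were incubated 16 hr at 37 °C, 5% CO2. Luciferase activity was read by luminescence 30 min after ONE-Glo addition; signal suppression marked inhibition of damage-induced ELG1 function.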
RORg inh = blocks mouse ROR gamma transcriptional activity; Potency, µM (doses to about 53.6 µM), inactives show at the top dose activity change, negative = inhibition, hits mostly inhibitors; P51450; 5.4% of 310,000 active; AID 2551; Drosophila S2 Gal4-RORgamma UAS-luciferase reporter, 20 h; note: nearly all actives have a fitted effect of over 60% in size
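Stably transfected Drosophila Schneider cells are the test system, with ROR gamma fused to Gal4 and luciferase under UAS control; luminescence is read after 20 hr of 700 uM copper sulfate induction at ambient temperature.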
TDP1 cell noCPT = qHTS for Inhibitors of human tyrosyl-DNA phosphodiesterase 1 (TDP1): qHTS in cells in absence of CPT; Potency, µM (series often up to 46.2 µM), inactives show at the highest dose activity change, negative = growth inhibition, actives largely listed as inhibitors; 15% of 420,000 active; AID 686978, 2013; DT40 Tdp1-/- hTDP1 cells, no CPT, ATP luminescence, 48 h; note: nearly all actives have a fitted effect of over 55% in size
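DT40 Tdp1-/-;hTDP1 cells, no CPT (DMSO vehicle only), 400 cells/well; compounds pin-transferred; ≥48 hr, 37 °C; CellTiter-Glo 30 min RT dark, luminescence read.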
12-LOX inh = ALOX12 (human) lipoxygenase inhibition. P18054. purified 12hLO, xylenol orange hydroperoxide absorbance. Potency, µM (series often up to 108 µM), inactives show at the top dose activity change, negative = inhibition, hits mostly inhibitors. 1.1% of 580,000 active
Target sequence (P18054 whole entry, looked up): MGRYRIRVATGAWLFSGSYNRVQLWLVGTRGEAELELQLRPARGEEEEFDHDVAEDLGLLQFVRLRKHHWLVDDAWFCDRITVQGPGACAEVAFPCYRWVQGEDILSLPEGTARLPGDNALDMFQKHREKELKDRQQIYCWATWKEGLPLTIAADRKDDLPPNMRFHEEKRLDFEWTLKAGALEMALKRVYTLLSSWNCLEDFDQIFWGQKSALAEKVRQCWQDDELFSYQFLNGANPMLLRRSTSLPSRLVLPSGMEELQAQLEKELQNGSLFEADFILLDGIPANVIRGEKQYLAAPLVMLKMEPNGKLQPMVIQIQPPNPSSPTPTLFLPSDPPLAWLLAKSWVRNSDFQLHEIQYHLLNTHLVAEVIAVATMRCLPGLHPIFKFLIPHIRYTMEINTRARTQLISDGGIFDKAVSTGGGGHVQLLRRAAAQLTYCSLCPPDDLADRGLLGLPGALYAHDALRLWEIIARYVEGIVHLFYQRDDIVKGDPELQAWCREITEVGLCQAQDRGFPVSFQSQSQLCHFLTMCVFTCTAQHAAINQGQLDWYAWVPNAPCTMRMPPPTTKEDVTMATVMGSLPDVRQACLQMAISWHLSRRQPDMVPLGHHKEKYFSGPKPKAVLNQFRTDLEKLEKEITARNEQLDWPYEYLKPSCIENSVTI
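Purified human 12hLO at 150 nM in 25 mM Hepes, 0.01% Triton X-100, pH 7.0, preincubated 15 min at room temperature with compound. Reaction started with 40 uM arachidonic acid, 30 min at room temperature. Hydroperoxide measured by Fe-xylenol orange, 573/405 nm absorbance ratio.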
Gal4-VP16 FLuc = Gal4-VP16 reporter inhibition counter-screen; Drosophila S2 Gal4-VP16 UAS-luciferase, luminescence, 20 h; Potency, µM (doses to about 53.6 µM), inactives show at the top dose activity, negative = inhibition, most hits filed as inhibitors; 3.5% of 310,000 active; AID 2546;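 note: Gal4-VP16 expression switched on by copper sulfate through the metallothionein promoter; nearly all actives have a fitted effect of over 50% in size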
DT40 TDP1 CPT = growth inhibition of DT40 Tdp1-/-;hTDP1 cells with camptothecin (screen for TDP1 inhibitors). Potency, µM (top dose mostly 46.2 µM), without a hit: at the top dose activity change, negative = growth inhibition, actives largely listed as inhibitors. 12% of 420,000 active. chicken DT40 Tdp1-/-;hTDP1 cells + 20 nM CPT, ATP luminescence, 48 h; note: nearly all actives have a fitted effect of over 55% in size
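Chicken DT40 Tdp1-/- cells stably complemented with human TDP1 were seeded at 400 cells/well in medium containing 20 nM camptothecin, exposed to pin-transferred compounds, and grown at 37 °C for at least 48 hr. Viability was read as ATP luminescence.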
* = called active by the depositor; [ ] = remark or other dose. Shown are actives, neighbours in structure and some others; about 15% of the full set was active somewhere. Calls come from the whole dose curve; as a rule, active = well fitted curve in the direction sought with a large enough effect; inconclusive = small, poorly fitted or top-dose-only effect, or another doubt; inactive = no such curve, though single readings can be large; an effect the other way counts as inactive or inconclusive. % is set by controls: 0 for no effect and ±100 for the full control effect; potency is the fitted concentration of half-maximal effect.

Results for COc1ccccc1N(CC(=O)NCCSCc1ccccc1)S(=O)(=O)c1ccc(C)cc1 ?
ELG1 DNA repair: inconclusive; RORg inh: -28%; TDP1 cell noCPT: 12µM*; 12-LOX inh: inconclusive; Gal4-VP16 FLuc: inconclusive; DT40 TDP1 CPT: 9.2µM*

Results for c1ccc2c(CN3CCC[C@H]3c3nc(-c4ccc(OC5CCCCC5)nc4)no3)c[nH]c2c1 ?
12-LOX inh: 7%

Results for CC(=O)c1cc(-c2ccccc2)n(CC(=O)NCc2ccccc2C)c1C ?
TDP1 cell noCPT: -6%; 12-LOX inh: -20%; DT40 TDP1 CPT: inconclusive

Results for COc1ccccc1CNC(=O)Cn1ccc2cc(S(=O)(=O)N3CCCC3)ccc21 ?
ELG1 DNA repair: 3%; RORg inh: 16%; TDP1 cell noCPT: -10%; 12-LOX inh: 0%; Gal4-VP16 FLuc: 3%; DT40 TDP1 CPT: -14%

How did Cc1cc2oc(C(=O)N(Cc3ccc(C(C)C)cc3)C3CCS(=O)(=O)C3)cc(=O)c2cc1Cl (configuration not stated) do in these assays?
12-LOX inh: 3%

What do the screens show for `O=C(Nc1nnc(C2=COCCO2)o1)c1ccc(S(=O)(=O)N2CCCCC2)cc1`?
ELG1 DNA repair: inconclusive; RORg inh: 1.3µM*; TDP1 cell noCPT: inconclusive; 12-LOX inh: 0%; Gal4-VP16 FLuc: 3.2µM*; DT40 TDP1 CPT: inconclusive

What do the screens show for `CCC(C)[C@H](NC(=O)Nc1cc(OC)cc(OC)c1)C(=O)O` (some centres not stated)?
12-LOX inh: -1%

Results for CNC(=O)c1cnn2c1CN(C(=O)c1cccnc1)CC2 ?
12-LOX inh: 5%[12.5 µM]

What do the screens show for `C[S+](C)/N=C(\[O-])c1cccc(F)c1`?
12-LOX inh: 40%

Results for Cn1c(CCNC(=O)CCc2ccc3c(c2)CN(C(=O)C2CC2)CCO3)nc2ccccc21 ?
12-LOX inh: -5%

Results for O=C1CCN(CCc2ccccc2)CCN1[C@H](CSc1ccccc1)Cc1ccccc1 ?
ELG1 DNA repair: -8%; RORg inh: 37%; TDP1 cell noCPT: 11µM*; 12-LOX inh: 5%; Gal4-VP16 FLuc: -11%; DT40 TDP1 CPT: 21µM*

What do the screens show for `CCOc1ccc(S(=O)(=O)N2CCC(n3c(C)nc4cccnc43)CC2)cc1`?
TDP1 cell noCPT: 12µM*; 12-LOX inh: -3%; DT40 TDP1 CPT: 21µM*

What do the screens show for `Cc1cc(OCn2ccc(C(=O)NN3CCOCC3)n2)ccc1Cl`?
12-LOX inh: 24%

Results for CCOc1cc(/C=C2\C(=O)N(Cc3ccco3)C(C)=C2C(=O)OC)ccc1O ?
ELG1 DNA repair: -16%; RORg inh: -44%; TDP1 cell noCPT: inconclusive; 12-LOX inh: inconclusive; Gal4-VP16 FLuc: -7%; DT40 TDP1 CPT: inconclusive

Results for CSc1nc2ccc(NC(=O)c3nn(C(C)C)c(=O)c4ccccc34)cc2s1 ?
ELG1 DNA repair: inconclusive; RORg inh: 4%[10 µM]; TDP1 cell noCPT: inconclusive; 12-LOX inh: 19%; Gal4-VP16 FLuc: inconclusive; DT40 TDP1 CPT: 18µM*

What do the screens show for `COc1cc(OC)cc(C(=O)NCC(=O)NCCN2C(=O)S/C(=C\c3ccc4c(c3)OCO4)C2=O)c1`?
TDP1 cell noCPT: 18µM*; 12-LOX inh: inconclusive; DT40 TDP1 CPT: inconclusive

Results for COc1ccc(-c2cc(C(=O)NN3CCOCC3)c3ccccc3n2)cc1OC ?
ELG1 DNA repair: inconclusive; TDP1 cell noCPT: inconclusive; 12-LOX inh: 3%; DT40 TDP1 CPT: inconclusive

How did O=C(Nc1ccccc1)Nc1cccc(C(F)(F)F)c1 do in these assays?
ELG1 DNA repair: -13%; RORg inh: inconclusive; TDP1 cell noCPT: inconclusive; 12-LOX inh: -5%; Gal4-VP16 FLuc: -6%; DT40 TDP1 CPT: inconclusive

Results for Cc1c(N=C2NC(=O)/C(=C/c3ccc(O)cc3)S2)c(=O)n(-c2ccccc2)n1C ?
ELG1 DNA repair: 12%; RORg inh: 5µM*; TDP1 cell noCPT: inconclusive; 12-LOX inh: -24%; Gal4-VP16 FLuc: inconclusive; DT40 TDP1 CPT: -18%

What do the screens show for `COc1ccc(OC)c(/C=C/C(=O)Oc2ccc(C(C)=O)cc2)c1`?
ELG1 DNA repair: -11%; RORg inh: -8%; TDP1 cell noCPT: -25%; 12-LOX inh: 2%; Gal4-VP16 FLuc: -13%; DT40 TDP1 CPT: -3%

Results for Cc1csc(NC(=O)c2ccc(N3CCCC3=O)cc2)n1 ?
ELG1 DNA repair: inconclusive; RORg inh: 2.5µM*; TDP1 cell noCPT: inconclusive; 12-LOX inh: -2%; Gal4-VP16 FLuc: inconclusive; DT40 TDP1 CPT: -30%

How did O=C(c1ccc(N2CCN(C(=O)c3ccc(F)c(F)c3)CC2)cc1)c1cccc(F)c1 do in these assays?
ELG1 DNA repair: 3%; RORg inh: 1.8µM*; TDP1 cell noCPT: 13µM*; 12-LOX inh: inconclusive; Gal4-VP16 FLuc: inconclusive; DT40 TDP1 CPT: 23µM*

What do the screens show for `N#CC1=C(c2ccc(-c3ccccc3)cc2)COC1=O`?
ELG1 DNA repair: inconclusive; RORg inh: 32%; TDP1 cell noCPT: -29%; 12-LOX inh: 50µM*; Gal4-VP16 FLuc: -11%; DT40 TDP1 CPT: -5%

What do the screens show for `CCNC(=S)NN(c1ccccc1)c1ccccc1`?
ELG1 DNA repair: inconclusive; RORg inh: 7.9µM*; TDP1 cell noCPT: -7%; 12-LOX inh: inconclusive; Gal4-VP16 FLuc: inconclusive; DT40 TDP1 CPT: -11%

How did Nc1nc(NCCCc2ccco2)cc(C2CC(O)C2)n1 (configuration not stated) do in these assays?
12-LOX inh: 35%

What do the screens show for `O=C(N/N=C/c1cn(-c2ccccc2)nc1-c1cccs1)c1ccc(Cl)cc1`?
ELG1 DNA repair: inconclusive; RORg inh: 2.5µM*; TDP1 cell noCPT: inconclusive; 12-LOX inh: -7%; Gal4-VP16 FLuc: 5µM*; DT40 TDP1 CPT: inconclusive

Results for COc1ccc2cc(C(=O)NCc3ccc4c(c3)CCN4C(=O)c3ccc(F)cc3)[nH]c2c1 ?
TDP1 cell noCPT: 18µM*; 12-LOX inh: -30%; DT40 TDP1 CPT: 21µM*

What do the screens show for `CCOc1ccc(CNS(=O)(=O)c2ccc3[nH]c4c(c3c2)CCCC4)cc1OC`?
TDP1 cell noCPT: 23µM*; 12-LOX inh: inconclusive; DT40 TDP1 CPT: inconclusive
